This passage reports Percent Effect results from ChEMBL document CHEMBL3988442, “University of Dundee, Small-Polar-MMV Screening Library” (2021).

For some of these results: Results with a measured potency or affinity are listed apart.

Holding throughout (parameters): scale not given: direction of the effect not stated beside the values
The target in experiment [1] is Protein translocase subunit SecA (Escherichia coli (strain K12)) (UniProt P10408). The experiment can be described thus: Assay to Identify E. coli SecA ATPase Inhibitors. In kind it is functional. The conditions noted are these: 30 µM.
Protein translocase subunit SecA (Escherichia coli (strain K12)), sequence (P10408 whole entry): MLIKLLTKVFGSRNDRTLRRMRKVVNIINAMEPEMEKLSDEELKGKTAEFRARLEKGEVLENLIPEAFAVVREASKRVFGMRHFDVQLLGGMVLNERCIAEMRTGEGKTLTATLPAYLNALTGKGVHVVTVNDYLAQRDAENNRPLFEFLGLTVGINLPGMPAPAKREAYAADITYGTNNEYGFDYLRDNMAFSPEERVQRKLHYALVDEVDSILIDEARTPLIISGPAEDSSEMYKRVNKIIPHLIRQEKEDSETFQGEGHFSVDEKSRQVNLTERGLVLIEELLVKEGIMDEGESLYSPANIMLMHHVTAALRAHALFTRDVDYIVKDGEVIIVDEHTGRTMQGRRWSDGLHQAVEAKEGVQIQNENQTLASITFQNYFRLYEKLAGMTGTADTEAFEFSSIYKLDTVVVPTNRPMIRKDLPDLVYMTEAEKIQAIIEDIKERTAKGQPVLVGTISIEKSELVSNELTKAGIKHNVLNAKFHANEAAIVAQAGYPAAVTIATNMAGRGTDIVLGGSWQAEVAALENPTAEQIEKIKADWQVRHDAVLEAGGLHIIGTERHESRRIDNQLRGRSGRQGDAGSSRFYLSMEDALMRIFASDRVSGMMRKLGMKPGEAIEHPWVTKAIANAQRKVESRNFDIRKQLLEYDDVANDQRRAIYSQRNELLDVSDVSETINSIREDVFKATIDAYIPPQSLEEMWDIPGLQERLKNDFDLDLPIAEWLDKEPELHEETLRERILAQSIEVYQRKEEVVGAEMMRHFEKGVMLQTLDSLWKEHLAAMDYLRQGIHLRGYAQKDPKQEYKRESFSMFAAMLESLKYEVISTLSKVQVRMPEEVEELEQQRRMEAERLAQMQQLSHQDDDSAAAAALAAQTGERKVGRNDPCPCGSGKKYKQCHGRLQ
The target in experiment [2] is T1, Ubiquitin-activating enzyme e1, putative (Leishmania donovani (strain BPK282A1)) (UniProt E9BSI1).
T1 sequence (whole entry): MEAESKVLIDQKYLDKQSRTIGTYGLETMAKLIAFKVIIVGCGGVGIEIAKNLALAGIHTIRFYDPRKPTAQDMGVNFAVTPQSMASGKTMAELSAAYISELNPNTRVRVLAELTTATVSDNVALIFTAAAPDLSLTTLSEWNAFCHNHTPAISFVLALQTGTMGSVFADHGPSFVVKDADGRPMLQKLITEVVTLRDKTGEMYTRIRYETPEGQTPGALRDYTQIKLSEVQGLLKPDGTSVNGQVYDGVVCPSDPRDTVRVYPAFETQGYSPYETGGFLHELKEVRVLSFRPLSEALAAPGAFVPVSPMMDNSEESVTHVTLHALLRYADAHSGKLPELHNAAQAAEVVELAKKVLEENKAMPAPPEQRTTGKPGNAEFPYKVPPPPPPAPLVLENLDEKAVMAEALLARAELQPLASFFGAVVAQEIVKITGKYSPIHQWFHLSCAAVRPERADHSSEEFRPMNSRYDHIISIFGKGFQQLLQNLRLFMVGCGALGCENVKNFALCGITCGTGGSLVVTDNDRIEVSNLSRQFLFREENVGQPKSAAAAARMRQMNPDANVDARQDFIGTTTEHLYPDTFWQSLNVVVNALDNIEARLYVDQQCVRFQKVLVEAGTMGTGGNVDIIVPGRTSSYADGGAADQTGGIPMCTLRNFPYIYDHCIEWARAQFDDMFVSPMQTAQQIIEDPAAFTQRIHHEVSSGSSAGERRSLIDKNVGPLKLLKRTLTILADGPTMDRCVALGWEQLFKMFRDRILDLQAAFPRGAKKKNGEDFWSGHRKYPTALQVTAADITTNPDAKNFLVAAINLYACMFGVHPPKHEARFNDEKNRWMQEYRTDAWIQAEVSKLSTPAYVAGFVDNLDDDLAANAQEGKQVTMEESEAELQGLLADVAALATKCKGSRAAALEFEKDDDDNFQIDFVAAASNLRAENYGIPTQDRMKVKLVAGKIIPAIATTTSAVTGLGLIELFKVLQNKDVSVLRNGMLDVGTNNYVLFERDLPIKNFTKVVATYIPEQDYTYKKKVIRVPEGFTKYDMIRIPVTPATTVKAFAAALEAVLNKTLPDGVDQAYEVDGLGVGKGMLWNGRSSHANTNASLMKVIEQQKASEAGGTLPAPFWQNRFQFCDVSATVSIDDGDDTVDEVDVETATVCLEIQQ
The experiment can be described thus: Leishmania donovani Ubiquitin Activating Enzyme (LdE1). In kind it is functional. The conditions noted are these: 30 µM.

Experiment [3] addresses T2, Aspartate--tRNA(Asp/Asn) ligase (Mycobacterium tuberculosis (strain ATCC 25618 / H37Rv)) (UniProt P9WFW3).
T2 sequence (whole entry): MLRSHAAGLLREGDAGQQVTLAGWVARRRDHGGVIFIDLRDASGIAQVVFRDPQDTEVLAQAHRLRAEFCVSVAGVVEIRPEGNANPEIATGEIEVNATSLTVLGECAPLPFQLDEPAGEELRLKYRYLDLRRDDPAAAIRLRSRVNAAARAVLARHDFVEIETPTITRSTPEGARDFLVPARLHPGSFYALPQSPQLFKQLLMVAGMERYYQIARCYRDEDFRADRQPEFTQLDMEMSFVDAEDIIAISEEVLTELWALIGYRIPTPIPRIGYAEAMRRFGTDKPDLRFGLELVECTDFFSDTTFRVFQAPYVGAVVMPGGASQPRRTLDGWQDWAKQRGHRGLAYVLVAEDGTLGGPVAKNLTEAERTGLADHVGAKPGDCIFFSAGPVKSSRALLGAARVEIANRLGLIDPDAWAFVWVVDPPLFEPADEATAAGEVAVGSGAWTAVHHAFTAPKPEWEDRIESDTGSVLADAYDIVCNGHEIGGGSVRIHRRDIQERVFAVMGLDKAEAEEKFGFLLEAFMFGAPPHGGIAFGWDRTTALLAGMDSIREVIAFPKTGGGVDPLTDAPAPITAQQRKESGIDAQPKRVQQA
Briefly: Assay for Asp RNA synthetase-1 from Mycobacterium tuberculosis. In kind it is functional. The conditions noted are these: 30 µM.

Experiment [4] deals with AMP-activated protein kinase, AMPK (Homo sapiens) (UniProt P54646+O43741+P54619+Q9UGJ0+Q9Y478+Q13131+Q9UGI9). Briefly: AMP-dependent Kinase enzyme assay. An in vitro enzyme assay that detects ADP turnover that is directly proportional to AMPK activity. This uses naive AMPK that is activated during the assay with MK-8722. The conditions noted are these: 30 µM. In kind it is functional.

In experiment [5] the target is Sialic acid-binding Ig-like lectin 9 (Homo sapiens) (UniProt Q9Y336). Briefly: Hs-Siglec9 ALPHAscreen SOP 20170721. The conditions noted are these: 10 µM. Background: Alpha assays give light when donor and acceptor beads are brought close together.
Sialic acid-binding Ig-like lectin 9 (Homo sapiens), sequence (Q9Y336 whole entry): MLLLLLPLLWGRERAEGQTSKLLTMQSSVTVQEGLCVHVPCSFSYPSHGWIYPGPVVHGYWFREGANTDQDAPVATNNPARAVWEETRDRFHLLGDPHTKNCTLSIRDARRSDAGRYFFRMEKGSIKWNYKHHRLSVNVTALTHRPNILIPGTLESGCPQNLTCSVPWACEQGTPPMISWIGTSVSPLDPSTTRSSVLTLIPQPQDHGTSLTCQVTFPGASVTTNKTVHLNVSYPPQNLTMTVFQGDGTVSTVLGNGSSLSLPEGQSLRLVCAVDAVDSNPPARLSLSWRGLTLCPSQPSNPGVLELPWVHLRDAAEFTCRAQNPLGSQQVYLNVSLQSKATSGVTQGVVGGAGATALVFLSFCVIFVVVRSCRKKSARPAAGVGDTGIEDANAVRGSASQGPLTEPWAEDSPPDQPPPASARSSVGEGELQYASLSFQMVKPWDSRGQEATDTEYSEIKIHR
The subject of the next experiment is Trypanosoma cruzi. Briefly: Trypanosoma cruzi phosphomannomutase and mannose-1-phosphate guanylyltransferase assay. In kind it is functional. The conditions noted are these: 10 µM.
In experiment [6] the target is T3, Arginase-2, mitochondrial (Homo sapiens) (UniProt P78540).
T3 sequence (whole entry): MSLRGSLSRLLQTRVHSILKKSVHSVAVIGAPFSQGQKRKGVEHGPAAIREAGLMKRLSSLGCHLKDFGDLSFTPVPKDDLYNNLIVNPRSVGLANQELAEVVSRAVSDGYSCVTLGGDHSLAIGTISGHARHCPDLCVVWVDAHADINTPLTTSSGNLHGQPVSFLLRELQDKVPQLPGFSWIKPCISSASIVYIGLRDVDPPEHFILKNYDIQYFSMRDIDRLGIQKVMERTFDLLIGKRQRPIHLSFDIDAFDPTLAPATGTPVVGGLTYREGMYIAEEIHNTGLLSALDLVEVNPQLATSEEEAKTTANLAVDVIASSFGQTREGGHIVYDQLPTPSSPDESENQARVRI
Briefly: in vitro enzyme assay to detect the production of urea directly proportional to the activity of Arginase II. Further: in the data most compounds retested in dose-response had high values. In kind it is functional. Conditions: 33.3 µM.

Experiment [7] deals with T4, Proteasome subunit beta (Trypanosoma cruzi) (UniProt O96673).
T4 sequence (whole entry): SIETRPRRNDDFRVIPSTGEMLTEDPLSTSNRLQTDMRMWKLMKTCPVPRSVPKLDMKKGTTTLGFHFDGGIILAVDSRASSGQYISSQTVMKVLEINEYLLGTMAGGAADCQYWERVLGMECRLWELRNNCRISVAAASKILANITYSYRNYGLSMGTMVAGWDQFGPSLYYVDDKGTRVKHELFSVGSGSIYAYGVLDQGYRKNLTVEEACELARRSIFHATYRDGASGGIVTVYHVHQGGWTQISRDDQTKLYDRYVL
Briefly: Trypanosoma cruzi proteasome chymotrypsin-like activity (TcProtChymo) assay. Further: in the data most compounds retested in dose-response had high values. In kind it is functional. Conditions: 9.37 µM.

For the next experiment, the species on record is Homo sapiens. Briefly: To identify inhibition of the IFN signalling (Jak-Stat) pathway via expression of an eGFP reporter gene under the control of an IFN-stimulated response element (ISRE) containing MxA promoter. Conditions: 30 µM. In kind it is functional. A general note: Reporter assays use an easily measured gene product as a stand-in for the process of interest.

Experiment [8] addresses Shiga toxin 2 (Escherichia coli O157:H7) (UniProt P09385+P09386). Briefly: E. coli 0.157:H7 Shiga Toxin SOP - stx2 screening assay. In kind it is functional. Conditions: 30 µM.
The target of experiment [9] is T5, Tyrosyl-tRNA synthetase, putative (Trypanosoma cruzi (strain CL Brener)) (UniProt Q4DSP6).
T5 sequence (whole entry): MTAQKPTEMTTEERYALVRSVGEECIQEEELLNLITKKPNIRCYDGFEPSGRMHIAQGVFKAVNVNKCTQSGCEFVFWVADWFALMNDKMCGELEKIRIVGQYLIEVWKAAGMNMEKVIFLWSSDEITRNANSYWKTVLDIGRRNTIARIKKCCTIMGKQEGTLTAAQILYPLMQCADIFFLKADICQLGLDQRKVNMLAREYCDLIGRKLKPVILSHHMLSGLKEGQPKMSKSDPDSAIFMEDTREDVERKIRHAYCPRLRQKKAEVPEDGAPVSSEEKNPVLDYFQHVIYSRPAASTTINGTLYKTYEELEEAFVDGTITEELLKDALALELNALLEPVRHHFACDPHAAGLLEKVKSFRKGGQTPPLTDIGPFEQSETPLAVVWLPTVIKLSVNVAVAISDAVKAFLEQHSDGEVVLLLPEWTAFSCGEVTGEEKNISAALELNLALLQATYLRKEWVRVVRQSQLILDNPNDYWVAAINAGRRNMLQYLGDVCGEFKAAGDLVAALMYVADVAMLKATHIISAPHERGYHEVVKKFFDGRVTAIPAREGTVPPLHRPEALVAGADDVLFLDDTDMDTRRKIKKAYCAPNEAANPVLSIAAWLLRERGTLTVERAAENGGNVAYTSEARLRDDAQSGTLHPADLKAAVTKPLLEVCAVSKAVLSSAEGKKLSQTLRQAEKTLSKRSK
The experiment can be described thus: Trypanosoma cruzi tyrosyl tRNA synthetase (TcYRS) _High Tyrosine SOP. Further: in the data most compounds retested in dose-response had high values. In kind it is functional. Conditions: 30 µM.

Experiment [10] addresses T5, Tyrosyl-tRNA synthetase, putative (Trypanosoma cruzi (strain CL Brener)). The experiment can be described thus: Trypanosoma cruzi tyrosyl tRNA synthetase (TcYRS) SOP. In kind it is functional. The conditions noted are these: 30 µM.
The target in experiment [11] is Chromo domain-containing protein 1 (Saccharomyces cerevisiae (strain ATCC 204508 / S288c) (Baker's yeast)) (UniProt P32657). Briefly: ScCHD-1 Enzyme Inhibition Assay. Further: in the data most compounds retested in dose-response had high values. Conditions: 30 µM. In kind it is functional.
Chromo domain-containing protein 1 (Saccharomyces cerevisiae (strain ATCC 204508 / S288c) (Baker's yeast)), sequence (P32657 whole entry, the tested form may be a part): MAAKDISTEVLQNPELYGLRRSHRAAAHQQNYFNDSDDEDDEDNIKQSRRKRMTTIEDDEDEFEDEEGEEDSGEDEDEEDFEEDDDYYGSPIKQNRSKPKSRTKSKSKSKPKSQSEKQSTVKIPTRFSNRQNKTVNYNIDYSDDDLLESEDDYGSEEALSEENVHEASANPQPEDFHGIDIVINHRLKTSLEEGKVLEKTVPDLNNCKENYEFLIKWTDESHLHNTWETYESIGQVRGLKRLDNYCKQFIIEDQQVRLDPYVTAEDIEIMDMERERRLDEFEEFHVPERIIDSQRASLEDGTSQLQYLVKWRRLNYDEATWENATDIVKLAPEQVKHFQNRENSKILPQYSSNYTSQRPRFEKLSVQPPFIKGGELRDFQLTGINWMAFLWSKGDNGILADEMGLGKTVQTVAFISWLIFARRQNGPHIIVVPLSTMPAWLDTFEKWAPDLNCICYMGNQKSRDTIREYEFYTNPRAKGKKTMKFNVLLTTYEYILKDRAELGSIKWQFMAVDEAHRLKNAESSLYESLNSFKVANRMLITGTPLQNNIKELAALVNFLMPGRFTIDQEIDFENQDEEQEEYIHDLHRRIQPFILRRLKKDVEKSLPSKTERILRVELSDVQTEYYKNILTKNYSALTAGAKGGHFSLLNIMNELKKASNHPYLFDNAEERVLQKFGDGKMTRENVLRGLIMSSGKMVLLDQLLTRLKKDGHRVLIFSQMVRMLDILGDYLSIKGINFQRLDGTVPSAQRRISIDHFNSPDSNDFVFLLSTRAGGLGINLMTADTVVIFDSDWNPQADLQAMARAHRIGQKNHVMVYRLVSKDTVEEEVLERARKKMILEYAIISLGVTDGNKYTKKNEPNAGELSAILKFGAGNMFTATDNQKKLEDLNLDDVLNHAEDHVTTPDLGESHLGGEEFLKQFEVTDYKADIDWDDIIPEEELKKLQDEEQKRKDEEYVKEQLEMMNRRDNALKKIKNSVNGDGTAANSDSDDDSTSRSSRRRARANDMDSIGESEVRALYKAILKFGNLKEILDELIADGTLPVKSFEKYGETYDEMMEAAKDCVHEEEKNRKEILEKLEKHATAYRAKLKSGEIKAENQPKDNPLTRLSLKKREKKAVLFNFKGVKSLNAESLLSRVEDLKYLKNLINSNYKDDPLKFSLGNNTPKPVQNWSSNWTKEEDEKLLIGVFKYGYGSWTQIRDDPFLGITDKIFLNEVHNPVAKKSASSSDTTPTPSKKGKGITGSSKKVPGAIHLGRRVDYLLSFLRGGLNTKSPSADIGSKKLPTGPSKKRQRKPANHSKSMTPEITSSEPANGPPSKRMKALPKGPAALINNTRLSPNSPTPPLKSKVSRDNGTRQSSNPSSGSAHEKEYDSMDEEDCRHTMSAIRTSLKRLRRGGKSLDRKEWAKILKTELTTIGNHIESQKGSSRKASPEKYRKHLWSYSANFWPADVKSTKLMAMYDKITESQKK

In the case of `Cc1c(CC(=O)N2CCN(CC(F)(F)F)CC2)nnn1-c1ccccc1`, the Percent Effect in experiment [1] was -3.34%; in [2], 10.4%; in experiment [3], 12.8%; in experiment [4], -2.43%; in experiment [5], 2.86%; with Trypanosoma cruzi, -2.65%. The Percent Effect in [6] was 2.76%; in experiment [7], 10.8%; in the experiment listed under Homo sapiens, 11.9%; in experiment [8] it was -45.5%; in experiment [9] it was 4.3%; in experiment [10], 8.64%. Further, the Percent Effect in experiment [11] is -1.92%.

Turning to `CCc1nnc(C(C)N2CCCN(C(=O)Oc3ccccc3)CC2)o1` (configuration not stated), the Percent Effect is -1.28% in [1]; 15.8% in experiment [2]; -3.35% in experiment [3]; 0.0863% in experiment [4]; -6.34% in experiment [5]; -6.72% with Trypanosoma cruzi. For the same compound, the Percent Effect in experiment [6] is -3.55%; in [7] it was 12.6%; in the experiment listed under Homo sapiens it was 3.97%; in experiment [8] it was -15.6%; in experiment [9] it was 2.13%; in experiment [10] it was 5.2%. Moreover, the Percent Effect in [11] is -5.08%.

Turning to `COC[C@]12COC[C@H]1CN(Cc1cccnc1OC)C2`, the Percent Effect in experiment [1] is -3.99%; in experiment [2], 9.33%; in experiment [3], -1.36%; in experiment [4], 1.98%; in [5], 1.86%; with Trypanosoma cruzi it was -4.32%. Moreover, the Percent Effect in experiment [6] was -8.63%; in [7] it was 18.7%; in the experiment filed under Homo sapiens, -3.88%; in [8], -17.2%; in [9] it was 7.41%; in experiment [10], 5.13%. Further, in experiment [11], the Percent Effect is -3.25%.

Take `O=C(Cc1ccc(F)cc1)N1CCN(CC(O)C2CC2)CC1` (configuration not stated): the Percent Effect in experiment [1] is -9.94%; in experiment [2] it was 5.48%; in experiment [3], 0.575%; in experiment [4], 0.569%; in experiment [5], -4.1%; in the experiment on Trypanosoma cruzi, -5.09%. Also, the Percent Effect in experiment [6] was -3.64%; in [7] it was 6.74%; in the experiment listed under Homo sapiens, 10.6%; in experiment [8], 7.07%; in experiment [9] it was 3.23%; in [10], 10%. Also, the Percent Effect in [11] is -5.88%.
